Measured values: PubChem BioAssay AID2242 (National Center for Advancing Translational Sciences (NCATS), 2010)
Screen size: about 200,000 compounds; about 720 (0.36%) were called active. Roughly 8% stayed inconclusive and do not appear here. The call rests on the fitted dose curve; in most records, active means well fitted activation curve with a large enough effect; inconclusive means small, poorly fitted or top-dose-only effect, or effect the other way, or another doubt; inactive means flat fitted curve, though single readings scatter. Some of the results follow.

Target: Lysosomal alpha-glucosidase (Homo sapiens) (UniProt P10253)
Assay: qHTS Assay for Activators of Human alpha-Glucosidase as a Potential Chaperone Treatment of Pompe Disease; further: nearly all actives have a fitted effect of over 80% in size
Conditions: purified enzyme, 4-MU-alpha-glucoside fluorescence, 20 min; series mostly up to 76.9 µM
Summary of the method: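 Fluorogenic assay, 4 nM enzyme, 400 uM 4-methylumbelliferyl-[…], pH 5.0 citrate/phosphate buffer with 0.005% Tween-20, compounds up to 77 uM, 20 min at room temperature. NaOH/glycine stop, Ex 365/Em 440 nm; AC50 from Hill fits.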
Potency means the concentration at half of the fitted maximal effect.

Potency, active:
O=C(COC(=O)c1ccccc1Nc1ccccc1)NCc1ccccc1Cl 28.2 µM, CCCCNS(=O)(=O)c1ccc2nc(-c3cccs3)cc(C(=O)NCC(OC)OC)c2c1 25.1 µM, COc1cc2cc(C(N)=O)c(N)nc2cc1OC 35.5 µM, COc1ccccc1N1CCN(C(=O)c2c(-c3ccccc3)noc2C)CC1 35.5 µM, CCNC(=O)/C(C#N)=C/c1c(N2CCOCC2)nc2ccccn2c1=O 28.2 µM, O=c1cc(CN2CCN(S(=O)(=O)/C=C/c3ccccc3)CC2)c2ccc(O)cc2o1 35.5 µM, O=c1cc(CN2CCN(S(=O)(=O)c3ccc4c(c3)OCCO4)CC2)c2ccc(O)cc2o1 28.2 µM, O=c1[nH]c(=O)c2nc(-c3ccc(Cl)cc3)cnc2[nH]1 28.2 µM, c1ccc(CN2c3ccccc3-c3nc4ccccc4n3C2c2ccccn2)cc1 (stereo not given) 28.2 µM, CCN1c2ccccc2-c2nc3ccccc3n2C1c1ccccn1 (stereo not given) 31.6 µM, CC(=O)Nc1ccc(-c2cn3cccnc3n2)cc1 28.2 µM, CCOCC(=O)Nc1ccc(-c2cn3cccnc3n2)cc1 35.5 µM, CCOCC(=O)Nc1cc(-c2cn3cccnc3n2)ccc1C 35.5 µM, COCC(=O)Nc1ccc(-c2cn3cccnc3n2)cc1 35.5 µM, CCCCCC(=O)Nc1ccc(-c2cn3cccnc3n2)cc1 35.5 µM, Cc1onc(-c2ccccc2Cl)c1C(=O)Nc1cccc(-c2nc3ncccn3c2C)c1 35.5 µM, Cc1onc(-c2ccccc2Cl)c1C(=O)Nc1ccc(-c2cn3cccnc3n2)cc1 35.5 µM, CC(C)(O[C@@H]1O[C@H](CO)[C@@H](O)[C@H](O)[C@H]1O)[C@H]1Cc2cc3ccc(=O)oc3cc2O1 35.5 µM, O=C(Oc1ccc2c3c(c(=O)oc2c1)CCC3)c1ccco1 35.5 µM, O=C(Oc1ccc2c3c(c(=O)oc2c1)CCCC3)c1ccco1 35.5 µM, O=C(Oc1cc2oc(=O)c3c(c2cc1Cl)CCCC3)c1ccco1 10 µM, CCCc1cc(NCC2CCCO2)n2c(nc3ccccc32)c1C#N (stereo not given) 35.5 µM, CC(C)c1cc(NCC2CCCO2)n2c(nc3ccccc32)c1C#N (stereo not given) 35.5 µM, COc1ccc2cc3cc(C(=O)NCCCN4CCOCC4)oc3nc2c1 35.5 µM, CCN1CCN(CCCNC(=O)c2cc3cc4ccc(OC)cc4nc3o2)CC1 35.5 µM, CCCSc1nc2sc3c(c2c(=O)[nH]1)CCN(Cc1ccccc1)C3 31.6 µM, COC(=O)c1sc2ccccc2c1N 39.8 µM, COC(=O)c1sc2cnccc2c1N 35.5 µM, COC(=O)c1ccncc1N 35.5 µM, Cc1ccc(S(=O)(=O)c2c(N)n(CC3CCOC3)c3nc4ccccc4nc23)cc1 (stereo not given) 35.5 µM, Cc1ccc(S(=O)(=O)c2c(N)n(CCCO)c3nc4ccccc4nc23)cc1 35.5 µM, Cc1ccc(-n2c(N)c(S(=O)(=O)c3ccccc3)c3nc4ccccc4nc32)cc1 25.1 µM, Cc1cccc(S(=O)(=O)c2c(N)n(-c3ccccc3)c3nc4ccccc4nc23)c1 35.5 µM, Nc1c(S(=O)(=O)c2ccccc2)c2nc3ccccc3nc2n1C1CC1 28.2 µM, Cc1ccc(S(=O)(=O)c2c(N)n(C)c3nc4ccccc4nc23)cc1 25.1 µM, Nc1c(S(=O)(=O)c2ccccc2)c2nc3ccccc3nc2n1CCN1CCOCC1 39.8 µM, Nc1c(S(=O)(=O)c2ccccc2)c2nc3ccccc3nc2n1Cc1ccco1 28.2 µM, Cc1cccn2c(=O)c3cc(C#N)c(=NC(=O)c4ccncc4)n(CCCOC(C)C)c3nc12 35.5 µM, COCCCn1c(=NC(=O)c2ccccc2)c(C#N)cc2c(=O)n3cccc(C)c3nc21 39.8 µM, COCCCn1c(=NC(=O)c2ccncc2)c(C#N)cc2c(=O)n3cccc(C)c3nc21 35.5 µM, CCC1OC2(C)OC(=N)C1(C#N)C(C#N)(C#N)C2c1ccccc1 (stereo not given) 35.5 µM, CCC12OC(=N)C(C#N)(C1C)C(C#N)(C#N)C(c1ccccc1)O2 (stereo not given) 39.8 µM, CC(=O)Nc1ccc(S(=O)(=O)C(C#N)c2nc3ccccc3nc2NCCCO)cc1 (stereo not given) 31.6 µM, CC(=O)Nc1ccc(S(=O)(=O)C(C#N)c2nc3ccccc3nc2NCCO)cc1 (stereo not given) 35.5 µM, Cc1ccc(S(=O)(=O)NC(C(=O)Oc2ccc3ccc(=O)oc3c2)c2ccccc2)cc1 (stereo not given) 35.5 µM, Cc1ccc(S(=O)(=O)NC(C(=O)Oc2ccc3c(C)c(Cl)c(=O)oc3c2)c2ccccc2)cc1 (stereo not given) 28.2 µM, Cc1ccc(S(=O)(=O)NC(C(=O)Oc2cc3oc(=O)cc(C)c3cc2Cl)C(C)C)cc1 (stereo not given) 31.6 µM, CC(C)(C)OC(=O)NCCC(=O)Oc1ccc2ccc(=O)oc2c1 35.5 µM, CC(NC(=O)OC(C)(C)C)C(=O)Oc1ccc2ccc(=O)oc2c1 (stereo not given) 31.6 µM, O=C(Oc1ccc2ccc(=O)oc2c1)C1CCCCC1 35.5 µM, Cc1c(CCC(=O)O)c(=O)oc2cc(O)ccc12 35.5 µM, CCOC(=O)CCc1c(C)c2ccc(O)cc2oc1=O 35.5 µM, Cc1ccccc1C(=O)N=c1c(C#N)cc2c(=O)n3cccc(C)c3nc2n1Cc1ccco1 35.5 µM, Cc1cccc(C(=O)N=c2c(C#N)cc3c(=O)n4cccc(C)c4nc3n2Cc2ccco2)c1 35.5 µM, Fc1ccc(N2N=C(c3cccs3)CC2c2ccco2)c(F)c1 (stereo not given) 31.6 µM, Clc1ccc(N2N=C(c3cccs3)CC2c2ccco2)cc1 (stereo not given) 35.5 µM, O=c1oc2ccccc2c2c1SC(C(F)(F)F)C2 (stereo not given) 31.6 µM, NS(=O)(=O)c1ccc(N2N=C(c3ccccc3)CC2c2ccccc2)cc1 (stereo not given) 31.6 µM, NS(=O)(=O)c1ccc(N2N=C(c3ccc(Br)cc3)CC2c2ccc(F)cc2)cc1 (stereo not given) 31.6 µM, O=S(=O)(O)c1ccc(N2N=C(c3ccccc3)CC2c2ccccc2)cc1 (stereo not given) 35.5 µM, COc1ccc(C2CC(c3ccccc3)=NN2c2ccc(Cl)c(C(=O)O)c2)cc1 (stereo not given) 28.2 µM, COc1ccc(C2CC(c3ccccc3)=NN2c2ccc(S(N)(=O)=O)cc2)cc1OC (stereo not given) 31.6 µM, NS(=O)(=O)c1ccc(N2N=C(c3ccccc3)CC2c2cccc(F)c2)cc1 (stereo not given) 35.5 µM, CCc1ccc(C2=NN(c3ccc(S(N)(=O)=O)cc3)C(c3ccc(F)cc3)C2)cc1 (stereo not given) 31.6 µM, NS(=O)(=O)c1ccc(N2N=C(c3ccccc3)CC2c2ccc(F)cc2)cc1 (stereo not given) 31.6 µM
